Results filed as inconclusive are left out. Active and inactive are the calls of the source. Unless noted, calls follow the shape of the dose curve; as a rule, active = well fitted curve in the direction sought with a large enough effect; inconclusive = small, poorly fitted or top-dose-only effect, or another doubt; inactive = no such curve, though single readings can be large; an effect the other way counts as inactive or inconclusive.
What was measured:
[1] = Cell Viability - BJ (AID 421; calls by dose curve;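 also: potency is read from the fitted curve at half-maximal effect; cells exposed to compound for 40 hours at 37 °C before readout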); settings: BJ fibroblast viability, qHTS
Method in brief: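 Quantitative HTS: ATP depletion in BJ cells after 40 hr compound exposure in complete culture medium, detected with CellTiter-Glo; AC50 from standard Hill fits.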

[2] = Cell Viability - Jurkat (AID 426;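 active = dose-dependent loss of cell ATP signal giving a full or clear fitted curve, ranked by lower potency value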; also: potency is read from the fitted curve at half-maximal effect); settings: qHTS
Method in brief: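 qHTS, 1536-well; Jurkat E6-1, 5000 cells/well, complete medium; cpd 40 hr, 37 °C; CellTiter-Glo 20 min RT; luminescence. AC50 by Hill fit.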

[3] = Cell Viability - Hek293 (AID 427;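 active = compounds whose dose-response curve shows a full or clear partial loss of cell viability, called from curve shape rather than a numeric limit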;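 also: potency is read from the fitted curve at half-maximal effect; cells exposed to compound for 40 hours at 37 °C before reading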); settings: qHTS
Method in brief: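 AC50 values derive from Hill-modelled concentration-response of ATP-based luminescence, normalized between DMSO-only and 100 uM tamoxifen controls. Cells were exposed in complete culture medium for 40 hr at 37 °C before detection.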

[4] = Cell Viability - HepG2 (AID 433; calls by dose curve;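 also: potency is read from the fitted curve at half-maximal effect; potency for ATP loss meaning cytotoxicity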); settings: qHTS
Method in brief: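 HepG2 hepatocellular carcinoma cells (1500/well) were treated with compounds for 40 h at 37 °C in complete medium; intracellular ATP was read by CellTiter-Glo luminescence. Data were normalized to DMSO and 100 uM tamoxifen, and AC50 came from Hill fits.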

[5] = Cell Viability - MRC5 (AID 434; calls by dose curve;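 also: potency is read from the fitted curve at half-maximal effect; potency reflects cytotoxicity seen as loss of intracellular ATP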); settings: MRC5 lung fibroblast viability, qHTS
Method in brief: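 MRC5 normal human lung fibroblasts, 1500 cells/well, exposed to compound for 40 hr at 37 C. Cellular ATP was read by CellTiter-Glo luminescence; data normalized to DMSO and 100 uM tamoxifen, with AC50 from Hill fits.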

[6] = Cell Viability - SK-N-SH (AID 435; calls by dose curve;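 also: potency is read from the fitted curve at half-maximal effect; compound exposure lasted 40 h at 37 °C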); settings: SK-N-SH neuroblastoma cell viability qHTS
Method in brief: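 SK-N-SH human neuroblastoma cells (1500/well) were exposed to compounds in complete medium for 40 h at 37 °C, and intracellular ATP was then measured by CellTiter-Glo luminescence. AC50 was taken from Hill fits, normalized to DMSO and 100 uM tamoxifen.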

[7] = target: Mitogen-activated protein kinase 10 (Mus musculus) (UniProt Q61831); test: JNK3 AlphaScreen Assay (AID 530; active = well fitted curve in either direction with a large enough effect, not every such curve was filed as active;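 also: kinase came from lysate of stimulated human HepG2 cells; signal reports phosphorylation of biotinylated GST-cJun 1-79 at Ser73 with 10 µM ATP; % is scaled to controls: 0 for no effect and ±100 for the full control effect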); settings: JNK3 lysate, c-Jun phosphorylation; series mostly up to 57.1 µM
Method in brief: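 Pre-activated (IL-1β/TNFα) JNK3 in HepG2 lysates phosphorylates biotin-GST-cJun(1-79), 10 uM ATP; anti-phospho-cJun(Ser73) AlphaScreen read at room temperature, pH 7.6 Tris buffer. Compounds pre-incubated 15 min as titrations.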

[8] = Cell Viability - N2a (AID 540); settings: N2a mouse neuroblastoma cell viability; activity change, negative = cytotoxicity: at 92.2 µM (top of the series);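 also: plate controls were DMSO alone for no effect and tamoxifen control for full effect; nearly all actives have a fitted effect of over 45% in size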
Method in brief: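 Luminescent ATP signal (CellTiter-Glo, 20 min at room temperature) served as the viability read-out after N2a cells were treated with compounds for 40 hours at 37 °C. Concentration-response data were fitted to the Hill equation for AC50.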

[9] = Cell Viability - NIH 3T3 (AID 541); settings: NIH 3T3 cell viability, qHTS; activity change, negative = cytotoxicity: at 92.2 µM (top of the series);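 also: plate controls were DMSO alone for no effect and tamoxifen positive control for full effect; nearly all actives have a fitted effect of over 25% in size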
Method in brief: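 Luminescent ATP signal (CellTiter-Glo) served as the viability read-out after NIH 3T3 cells were exposed to compounds over a concentration range for 40 hr at 37 °C. Hill-equation modelling of concentration-response data gave AC50.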

[10] = Cell Viability - HUV-EC-C (AID 542); settings: HUV-EC-C endothelial cell viability, qHTS; series mostly up to 92.2 µM; also: % is scaled to controls: 0 for no effect and ±100 for the full control effect; nearly all actives have a fitted effect of over 35% in size
Method in brief: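 qHTS cytotoxicity: HUV-EC-C, 1000 cells/well, 5 hr settle, compound 40 hr 37 °C, CellTiter-Glo, luminescence. AC50 via Hill equation.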

[11] = Cell Viability - H-4-II-E (AID 543); settings: H-4-II-E rat hepatoma viability; series mostly up to 92.2 µM; also: % is scaled to controls: 0 for no effect and ±100 for the full control effect; nearly all actives have a fitted effect of over 35% in size
Method in brief: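 Luminescent ATP signal (CellTiter-Glo) served as the viability read-out, with cytotoxicity seen as a concentration-dependent ATP drop. Cells were treated for 40 hours in complete medium. AC50 values derive from Hill-equation modelling.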

[12] = Cell Viability - SH-SY5Y (AID 544); settings: SH-SY5Y neuroblastoma cell viability; viability change, negative = cytotoxic: at 92.2 µM (top of the series); also: nearly all actives have a fitted effect of over 55% in size
Method in brief: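 Luminescent ATP read-out (CellTiter-Glo) measures loss of viable SH-SY5Y neuroblastoma cells after 40 hr compound exposure at 37 °C. AC50 values derive from standard Hill modelling of qHTS concentration-response data.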

[13] = Cellular Toxicity (caspase-3) HepG2 (AID 654); settings: HepG2 caspase-3 activation, luminescence; series mostly up to 92.2 µM;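 also: cells exposed to compound for 16 hours before reading; 0% = DMSO alone and 100% = caspase signal from 100 µM tamoxifen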
Method in brief: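 Cells plated 5 hr at 37 °C, compound added, incubated 16 hr at 37 °C. Caspase-Glo 3/7 reagent followed, 20 min at room temperature, then luminescence read. Activation scored as signal increase; AC50 from Hill fit.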

[14] = Cellular Toxicity (caspase-3) Jurkat (AID 655); settings: Jurkat caspase-3 activation, luminescence; caspase-3 activation: at 92.2 µM (top of the series), DMSO = 0%, tamoxifen = 100%;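 also: cells exposed to compound for 16 h at 37 °C before reading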
Method in brief: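 Jurkat cells (5000/well) in complete medium were treated with compounds for 16 hr at 37 °C, then Caspase-Glo 3/7 luminescence was read after 20 min at room temperature. Data normalized to DMSO (basal) and 100 uM tamoxifen (100%); AC50 from Hill fit.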

[15] = Cellular Toxicity (caspase-3) HUV-EC-C (AID 656); settings: HUV-EC-C cells, caspase-3 activation (apoptosis), vehicle = 0, 100 µM tamoxifen = 100%; series mostly up to 92.2 µM
Method in brief: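 HUV-EC-C endothelial cells, 1000/well, were pre-incubated 5 hr at 37°C, then exposed to compounds for 16 hr at 37°C. Caspase-Glo 3/7 luminescence was read after 20 min at room temperature. AC50 came from Hill fits, normalized to DMSO and 100 uM tamoxifen.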

[16] = Cellular Toxicity (caspase-3) SHSY5Y (AID 657); settings: SH-SY5Y caspase-3 activation, DMSO zero, 10 µM staurosporine = 100%; series mostly up to 91.7 µM
Method in brief: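 SH-SY5Y human neuroblastoma cells (1500/well) were treated with compounds for 16 h at 37 °C, then Caspase-Glo 3/7 luminescence was read after 1 h at room temperature. Data normalized to DMSO and 10 uM staurosporine; AC50 from Hill fits.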

[17] = Cellular Toxicity (caspase-3) BJ (AID 658); settings: BJ fibroblasts, luminescence, normalized: DMSO 0%, staurosporine 100%; series mostly up to 91.7 µM
Method in brief: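 BJ human foreskin fibroblasts, 1000 cells/well, treated 16 hours at 37 °C in complete medium; caspase 3/7 activity by Caspase-Glo luminescence after 1 hr at room temperature. Normalized to DMSO and 10 uM staurosporine; AC50 from Hill fits.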

[18] = Cellular Toxicity (caspase-3) MRC-5 (AID 659); settings: MRC-5 cells, luminescence, normalized: DMSO 0%, 10 µM staurosporine 100%; series mostly up to 91.7 µM
Method in brief: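 MRC-5 human normal lung fibroblasts, 1500 cells/well, treated 16 h at 37 °C in complete medium. Caspase 3/7 measured by Caspase-Glo luminescence after 1 h at room temperature. Normalized to DMSO and 10 uM staurosporine; AC50 from Hill fit.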

[19] = Cell Viability - Mesenchymal (AID 546); settings: mesenchymal cells viability, qHTS; series mostly up to 91.7 µM;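 also: cells exposed to compound for 40 hours before reading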
Method in brief: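 Human kidney mesenchymal cells from normal renal glomeruli, 1000 cells/well, rested 5 hr at 37 °C, then treated 40 hr at 37 °C in complete medium. Cellular ATP read by CellTiter-Glo luminescence; AC50 from Hill-equation fits.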

[20] = Cell Viability - Renal Proximal Tubule (AID 545); settings: renal proximal tubule cells viability, primary cells of rat origin; series mostly up to 91.7 µM; also: nearly all actives have a fitted effect of over 40% in size
Method in brief: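 Primary rat renal proximal tubule cells (1000/well) were treated with compounds for 40 hr at 37 °C in complete medium. Intracellular ATP was measured by CellTiter-Glo luminescence, and AC50 values came from Hill-equation fits of concentration-response data.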

CCN(CC)c1cccc(O)c1
inactive: Potency [1] > 92 µM | Potency [2] > 92 µM | Potency [3] > 92 µM | Potency [4] > 92 µM | Potency [5] > 92 µM | Potency [6] > 92 µM | outcome [7] | activity change, negative = cytotoxicity [8] 0.0315% | Potency [9] | Potency [10] | Potency [11] | Potency [12] | Potency [13] | caspase-3 activation [14] 0.712% | outcome [15] | outcome [16] | outcome [17] | outcome [18]

CNc1ccccc1
inactive: Potency [1] > 92 µM | Potency [2] > 92 µM | Potency [3] > 92 µM | Potency [4] > 92 µM | Potency [5] > 92 µM | Potency [6] > 92 µM | outcome [7] | activity change, negative = cytotoxicity [8] -12.9% | Potency [9] | Potency [10] | Potency [11] | Potency [12] | Potency [19] | Potency [13] | caspase-3 activation [14] 1.08% | outcome [15] | outcome [16] | outcome [17] | outcome [18]

Cc1cccc2sc(N)nc12
inactive: Potency [1] > 92 µM | Potency [2] > 92 µM | Potency [3] > 92 µM | Potency [4] > 92 µM | Potency [5] > 92 µM | Potency [6] > 92 µM | outcome [7] | activity change, negative = cytotoxicity [8] -1.12% | Potency [9] | Potency [11] | Potency [12] | Potency [20] | Potency [19] | Potency [13] | caspase-3 activation [14] -0.319% | outcome [15] | outcome [17] | outcome [18]

CC(C)C=O
inactive: Potency [1] > 92 µM | Potency [2] > 92 µM | Potency [3] > 92 µM | Potency [4] > 92 µM | Potency [5] > 92 µM | Potency [6] > 92 µM | outcome [7] | activity change, negative = cytotoxicity [8] -13.8% | Potency [9] | Potency [11] | Potency [12] | Potency [20] | Potency [19] | Potency [13] | caspase-3 activation [14] 0.00972% | outcome [15] | outcome [16] | outcome [17] | outcome [18]

CC(=O)Nc1cccc(N)c1
inactive: Potency [1] > 92 µM | Potency [2] > 92 µM | Potency [3] > 92 µM | Potency [4] > 92 µM | Potency [5] > 92 µM | Potency [6] > 92 µM | outcome [7] | activity change, negative = cytotoxicity [8] 5.61% | Potency [9] | Potency [10] | Potency [11] | Potency [12] | Potency [19] | Potency [13] | caspase-3 activation [14] 1.66% | outcome [15] | outcome [16] | outcome [17] | outcome [18]

C=CC(=O)OCCCC
inactive: Potency [1] > 92 µM | Potency [2] > 92 µM | Potency [3] > 92 µM | Potency [4] > 92 µM | Potency [5] > 92 µM | Potency [6] > 92 µM | outcome [7] | activity change, negative = cytotoxicity [8] 10.3% | Potency [9] | Potency [10] | Potency [11] | Potency [12] | Potency [19] | Potency [13] | caspase-3 activation [14] 0.501% | outcome [15] | outcome [16] | outcome [18]

CCCCC(CC)COCC1CO1 (configuration not stated)
inactive: Potency [1] > 92 µM | Potency [2] > 92 µM | Potency [3] > 92 µM | Potency [4] > 92 µM | Potency [5] > 92 µM | Potency [6] > 92 µM | outcome [7] | activity change, negative = cytotoxicity [8] -13.9% | Potency [9] | Potency [10] | Potency [11] | Potency [12] | Potency [19] | Potency [13] | caspase-3 activation [14] -3.18% | outcome [15] | outcome [16] | outcome [17] | outcome [18]

O=C1OC(=O)c2c(Br)c(Br)c(Br)c(Br)c21
inactive: Potency [1] > 92 µM | Potency [2] > 92 µM | Potency [3] > 92 µM | Potency [4] > 92 µM | Potency [5] > 92 µM | Potency [6] > 92 µM | outcome [7] | activity change, negative = cytotoxicity [8] -3.13% | Potency [9] | Potency [10] | Potency [11] | Potency [12] | Potency [19] | Potency [13] | caspase-3 activation [14] -0.0657% | outcome [15] | outcome [17] | outcome [18]

COc1ccc(N=[N+]([O-])c2ccc(OC)cc2)cc1
inactive: Potency [1] > 92 µM | Potency [2] > 92 µM | Potency [3] > 92 µM | Potency [4] > 92 µM | Potency [5] > 92 µM | Potency [6] > 92 µM | outcome [7] | activity change, negative = cytotoxicity [8] -19% | Potency [9] | Potency [10] | Potency [12] | Potency [20] | Potency [13] | caspase-3 activation [14] -8.89% | outcome [15] | outcome [16] | outcome [18]

Cc1cc(C(=O)O)ccc1[N+](=O)[O-]
inactive: Potency [1] > 92 µM | Potency [2] > 92 µM | Potency [3] > 92 µM | Potency [4] > 92 µM | Potency [5] > 92 µM | Potency [6] > 92 µM | outcome [7] | activity change, negative = cytotoxicity [8] 4.23% | Potency [9] | Potency [10] | Potency [11] | Potency [12] | Potency [19] | Potency [13] | caspase-3 activation [14] -1.06% | outcome [15] | outcome [17] | outcome [18]

O=C(O)c1cc(Cl)cc(Cl)c1
inactive: Potency [1] > 92 µM | Potency [2] > 92 µM | Potency [3] > 92 µM | Potency [4] > 92 µM | Potency [5] > 92 µM | Potency [6] > 92 µM | outcome [7] | activity change, negative = cytotoxicity [8] -1.73% | Potency [9] | Potency [11] | Potency [12] | Potency [20] | Potency [19] | Potency [13] | caspase-3 activation [14] -1.52% | outcome [15] | outcome [16] | outcome [17] | outcome [18]
